Consider 40 compounds from PubChem BioAssay (Tox21).

Results filed as inconclusive are left out. Entries that show only a call come without a potency. Calls of active or inactive are those of the source. The call rests on the fitted dose curve; in most records, active means well fitted cell-killing curve with a large enough effect in the repeat runs; inconclusive means weak or mixed curves, or effect the other way; inactive means flat fitted curve, though single readings scatter.
Potency means the concentration at half of the fitted maximal effect.

A short description of this test: qHTS assay to identify small molecule antagonists of the androgen receptor (AR) signaling pathway using the MDA cell line - cell viability counter screen (AID 743041; further: nearly all actives have a fitted effect of over 45% in size). The settings on record: MDA-kb2 viability, CellTiter-Fluor, 16 h, cells co-treated with R1881 androgen agonist; series mostly up to 70.3 µM. The text has this:
National Center for Advancing Translational Sciences [NCATS]
NIH Chemical Genomics Center [NCGC]
U.S. Environmental Protection Agency [EPA]
National Institutes of Environmental Health Sciences [NIEHS]
National Toxicology Program [NTP]
U.S. Food and Drug Administration [FDA]
Androgen receptor (AR), a nuclear hormone receptor, plays a critical role in AR-dependent prostate cancer and other androgen related diseases. Endocrine disrupting chemicals (EDCs) and their interactions with steroid hormone receptors like AR may cause disruption of normal endocrine function as well as interfere with metabolic homeostasis, reproduction, developmental and behavioral functions. To identify the compounds that inhibit AR signaling, MDA-kb2 AR-luc cell line (from ATCC, deposited by Wilson et al.) was used to screen the Tox21 10K compound library. MDA-kb2 AR-luc cell line is human breast carcinoma cell line that was stably transfected with a luciferase reporter gene under control of the MMTV promoter containing response elements for both androgen receptor (AR) and glucocorticoid receptor (GR). The cytotoxicity of the Tox21 compound library against the MDA-kb2 AR-luc cell line was tested in parallel by measuring the cell viability using CellTiter-Fluor assay (Promega, Madison, WI) in the same wells.
Tox21 Assay Protocol Summary:
MDA-kb2 AR-luc cells were dispensed at 3,000 cells/4 uL/well of culture medium into white wall/solid-bottom 1536-well plates using a Multidrop Combi (ThermoFisher Scientific, Waltham, MA) dispenser. After the assay plates were incubated at a 37C and 0% CO2 for 5 hr, 23 nL of compounds dissolved in DMSO, positive controls or DMSO only was transferred to the assay plate by a Pintool station (Kalypsys, San Diego, CA), followed by addition of 1 uL of agonist (R1881) in culture medium using a Bioraptr Flying Reagent Dispenser (FRD) workstation (Beckman Coulter, Indianapolis, IN, USA). The plates were incubated at a 37C and 0% CO2 for 16 h. After 15.5 h incubation, 1uL of CellTiter-Fluor reagent (Promega) was added using a Bioraptr FRD to each plate for measuring cytotoxicity. The fluorescence intensity was quantified on a ViewLux plate reader (PerkinElmer, Shelton, CT) following 30 min incubation at 37C and 0% CO2.
Consider `COc1cc(C(=O)N2CCCCCCC2)cc(OC)c1OC`, for which the Potency entry was “inactive”.
As for `O=C(O)CN(CCOCCOCCN(CC(=O)O)CC(=O)O)CC(=O)O`, the entry is “inactive”; as for `FC1(F)C(F)(F)C(F)(F)C2(F)C(F)(F)C(F)(F)C(F)(F)C(F)(F)C2(F)C1(F)F` (stereo not given), “inactive”.
With `c1ccc(CC2=NCCN2)cc1` the entry was “inactive”.
With `NCCCNCCSP(=O)(O)O` the entry was “inactive”; with `COc1ccccc1OCC(O)CN1CCN(CC(=O)Nc2c(C)cccc2C)CC1` (stereo not given), “inactive”.
As for `Brc1c(NC2=NCCN2)ccc2nccnc12`, the Potency result was “inactive”.
As for `Oc1ccc(C2CNCCc3c2cc(O)c(O)c3Cl)cc1` (stereo not given), the entry is “inactive”.
With `CC1(C)CO[C@@H](CC(=O)O)CN1` the entry was “inactive”; with `CCCCC(CC)COC(=O)c1ccccc1O` (stereo not given), “inactive”.
On to `Nc1ccc(S(=O)(=O)Nc2ccnn2-c2ccccc2)cc1`, for which the Potency result is “inactive”.
As for `CC(=O)OCC(=O)[C@@]1(O)CCC2C3CCC4=CC(=O)CC[C@]4(C)C3[C@@H](O)C[C@@]21C` (stereo not given in full), the entry is “inactive”; as for `CC(C)(C)c1nnc(NS(=O)(=O)c2ccccc2)s1`, “inactive”.
As to `O=C1CCCCCCCCCCCN1`, the Potency result is “inactive”.
As for `CCn1nc(C(=O)O)c(=O)c2cc3c(cc21)OCO3`, the entry is “inactive”; as for `CC[N+](C)(C)c1cccc(O)c1`, “inactive”.
Regarding `COCCCOCCCOC`, the Potency entry is “inactive”.
With `N=C(N)c1ccccc1`, the Potency result was “inactive”.
`Cn1cc(S(C)=O)c(=O)c2ccc(F)cc21` (stereo not given): the Potency result was “inactive”.
With `CCCCNC(=O)NCCCC` the entry was “inactive”.
With `CCOC(=O)CCC(C)=O` the entry was “inactive”; with `COC(=O)CC(C)=O`, “inactive”.
As for `CCCCCCCCCCCCCCCCC`, the Potency result is “inactive”.
In the case of `C1CN(CCOCCN2CCOCC2)CCO1`, the Potency entry was “inactive”.
As for `NS(=O)(=O)c1cc2c(cc1Cl)NC(C1CC3C=CC1C3)NS2(=O)=O` (stereo not given), the Potency result was “inactive”.
As for `CO[Si](CCCOCC1CO1)(OC)OC` (stereo not given), the entry is “inactive”.
Regarding `CCOC(C)(C)C`, the Potency entry is “inactive”.
Take `Nc1c2c(nc3ccccc13)CCCC2O` (stereo not given): the Potency entry was “inactive”.
`COc1ccc2c(c1)c(CC(=O)OCC(=O)O)c(C)n2C(=O)c1ccc(Cl)cc1`: the Potency entry is “inactive”.
Regarding `CC(C(=O)O)c1ccc(CC2CCCC2=O)cc1` (stereo not given), the Potency entry is “inactive”.
Consider `C=C(C)C(=O)OCCCCCCCC(C)C`, for which the Potency entry was “inactive”.
For `C=C(C)CS(=O)(=O)O`, the Potency result is “inactive”.
As for `OC1CCCCC1c1ccccc1` (stereo not given), the entry is “inactive”.
With `CCN(CC)CCNC(=O)c1cc(S(C)(=O)=O)ccc1OC` the entry was “inactive”.
As for `CCc1nccnc1CC`, the entry is “inactive”; as for `CN(C)CCCN1c2ccccc2CCc2ccc(Cl)cc21`, 48.6 µM (active); as for `CCO/C([O-])=N/c1c[n+](N2CCOCC2)no1`, “inactive”.
For the compound `CCCN(CCC)CCc1cccc2c1CC(=O)N2`, the Potency entry was “inactive”.
With `CC(C)(C)c1ccc(O)c(O)c1` the entry was “inactive”.
As for `C/C=C(\C)C#N`, the entry is “inactive”.
